PubChem BioAssay (EPA / NIEHS)
Calls of active or inactive are those of the source. Rule for the calls: active = hit-call score of the fitted dose curve at least 0.9, where 1 is the maximum; inactive = score below 0.9.

What was measured:
Conditions in all cases: primary human HUVEC with PBMC; actives raise or lower the signal
[1] = read-out: Monocyte Chemoattractant Protein-1 (MCP1), CCL2 (gene 6347); assay: BSK_LPS_MCP1: BioMAP Diversity Plus: LPS Assay for Monocyte Chemoattractant Protein-1 (MCP1) Biomarker Activity (AID 2283081);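 for AC50: secreted MCP-1 protein quantified by ELISA in culture supernatant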
Outline: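 Values derive from bidirectional fitting against DMSO of ELISA-measured MCP-1 in a human primary endothelial and mononuclear cell co-culture, 24 h after chemical addition under LPS activation.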

[2] = BSK_LPS_PGE2: BioMAP Diversity Plus: LPS Assay for Prostaglandin E2 (PGE2) Biomarker Activity (AID 2283082);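 for AC50: secreted prostaglandin E2 measured by ELISA in LPS-stimulated co-culture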
Outline: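 Endpoint derived from bidirectional curve fitting versus DMSO of ELISA-measured PGE2 in LPS-stimulated human primary vascular co-culture (HUVEC with PBMC) harvested at 24 h.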

[3] = read-out: Tissue Factor, F3 (gene 2152); assay: BSK_LPS_TissueFactor: BioMAP Diversity Plus: LPS Assay for Tissue Factor Biomarker Activity (AID 2283084)
Outline: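 Read-out: CD142 ELISA, 24 h. System: LPS-driven human endothelial/PBMC co-culture. Analysis: up- or down-signal fitted against DMSO.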

[4] = read-out: Tumor necrosis factor (Homo sapiens) (UniProt P01375); assay: BSK_LPS_TNFa: BioMAP Diversity Plus: LPS Assay for Tumour Necrosis Factor alpha (TNFa) Biomarker Activity (AID 2283085)
Outline: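 Primary human vascular co-culture of HUVEC and PBMC; TNFa ELISA 24 h after treatment, analysed as increase or decrease relative to DMSO control.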

[5] = read-out: Vascular cell adhesion molecule 1 (VCAM1), VCAM1 (gene 7412); assay: BSK_LPS_VCAM1: BioMAP Diversity Plus: LPS Assay for Vascular cell adhesion molecule 1 (VCAM1) Biomarker Activity (AID 2283086)
Outline: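 Primary human vascular co-culture (umbilical vein endothelium plus PBMC) stimulated with LPS received chemical; 24 h later VCAM-1 was read by ELISA. Overt cytotoxicity was assessed by sulforhodamine B staining of parallel cultures at the same time point.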

[6] = read-out: CD38, CD38 (gene 952); assay: BSK_SAg_CD38: BioMAP Diversity Plus: SAg Assay for CD38 Biomarker Activity (AID 2283087)
Outline: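 Fluorescence ELISA of cell-surface CD38 served as the read-out, with either increase or decrease fitted against DMSO controls. Cells were a human umbilical vein endothelium plus PBMC co-culture under SEB/TSST-1 stimulation, measured 24 h after dosing.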

[7] = read-out: CD40, CD40 (gene 958); assay: BSK_SAg_CD40: BioMAP Diversity Plus: SAg Assay for CD40 Biomarker Activity (AID 2283088)
Outline: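 Endpoint derived by fitting increases or decreases versus DMSO controls. CD40 is detected by fluorescence ELISA in a human vascular co-culture of endothelium and PBMC at 24 h.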

[8] = read-out: CD69, CD69 (gene 969); assay: BSK_SAg_CD69: BioMAP Diversity Plus: SAg Assay for CD69 Biomarker Activity (AID 2283089);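 for AC50: cell surface CD69 protein quantified by ELISA with fluorescence detection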
Outline: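 ELISA, fluorescence read-out: CD69 on human umbilical vein endothelial cell + PBMC co-culture, 24 h post-dosing. Gain or loss of signal fitted bidirectionally against DMSO baseline.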

[9] = read-out: Monocyte Chemoattractant Protein-1 (MCP1), CCL2 (gene 6347); assay: BSK_SAg_MCP1: BioMAP Diversity Plus: SAg Assay for Monocyte Chemoattractant Protein-1 (MCP1) Biomarker Activity (AID 2283090)
Outline: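 MCP-1 levels in the endothelial–PBMC SAg co-culture were quantified by ELISA at 24 h post-dosing; both increases and decreases versus DMSO scored. Cytotoxicity monitored by SRB total protein in parallel cultures.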

[10] = read-out: Macrophage colony-stimulating factor (MCSF), CSF1 (gene 1435); assay: BSK_LPS_MCSF: BioMAP Diversity Plus: LPS Assay for Macrophage colony-stimulating factor (MCSF) Biomarker Activity (AID 2283083)
Outline: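 Bidirectional fit versus DMSO of ELISA-measured M-CSF in co-cultured human umbilical vein endothelial cells and PBMC, sampled 24 h after dosing.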

Measured: AC50

Sequence of Tumor necrosis factor (Homo sapiens) (P01375 whole entry, looked up): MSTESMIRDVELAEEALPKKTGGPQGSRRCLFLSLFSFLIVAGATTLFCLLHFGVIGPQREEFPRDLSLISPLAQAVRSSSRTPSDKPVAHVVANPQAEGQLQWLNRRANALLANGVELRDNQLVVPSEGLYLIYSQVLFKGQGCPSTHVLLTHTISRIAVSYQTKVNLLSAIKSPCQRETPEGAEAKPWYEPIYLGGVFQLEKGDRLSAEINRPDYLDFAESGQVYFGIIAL

OCCNCCO
inactive: [1] | [2] | [3] | [4] | [5] | [6] | [7] | [8] | [9]

Cc1nccn1-c1ccc(Sc2cccc(C3(C(N)=O)CCOCC3)c2)cc1
active: [5] 6.8 µM | [7] 4.56 µM | [9] 6.58 µM
inactive: [1] | [2] | [10] | [3]

OCc1c[nH]c2ccccc12
inactive: [1] | [2] | [3] | [5] | [8] | [9]
active: [10] 3.97 µM | [7] 20 µM

NNC(=O)c1ccncc1
inactive: [1] | [2] | [10] | [3] | [5] | [7] | [9]

CCCCOC(=O)c1ccccc1
inactive: [1] | [2] | [10] | [3] | [5] | [7] | [8] | [9]

OC(Cn1cncn1)(Cn1cncn1)c1ccc(F)cc1F
inactive: [1] | [2] | [3] | [4] | [5] | [6] | [7] | [8] | [9]

OCCC(F)(F)C(F)(F)C(F)(F)C(F)(F)F
inactive: [1] | [2] | [10] | [3] | [5] | [7] | [8] | [9]

O=C1CN(N=Cc2ccc([N+](=O)[O-])o2)C(=O)N1
active: [5] 20 µM
inactive: [1] | [2] | [3] | [4] | [6] | [7] | [8] | [9]

C=CCc1cc(S(=O)(=O)c2ccc(O)c(CC=C)c2)ccc1O
active: [1] 15.8 µM | [2] 32.3 µM | [3] 32.7 µM | [4] 29.8 µM | [5] 30 µM | [6] 14.5 µM | [7] 11.6 µM | [8] 24.3 µM | [9] 15.1 µM

O=C(O)c1cccc(C[C@@H]2COc3ccc(OCc4nc5cc(F)ccc5s4)cc3[C@@H]2O)c1
inactive: [1] | [2] | [3] | [4] | [5] | [6] | [7] | [8] | [9]

NC(N)=O
inactive: [1] | [2] | [3] | [4] | [5] | [6] | [7] | [8] | [9]

CCCCCCCCCCCCCCO
inactive: [2] | [4]
active: [1] 31.2 µM | [3] 33.3 µM | [5] 29.6 µM | [6] 31.1 µM | [7] 34.1 µM | [8] 30.6 µM | [9] 34.2 µM

C[Si](C)(C)C(F)(F)C(F)(F)C(F)(F)F
inactive: [1] | [2] | [3] | [4] | [5] | [6] | [7] | [8] | [9]

CCN(CC)C(=S)SSC(=S)N(CC)CC
active: [1] 29.5 µM | [2] 14.9 µM | [10] 30.3 µM | [3] 27.6 µM | [5] 28 µM | [6] 31.7 µM | [9] 28.4 µM

CCCOc1ccc(S(=O)(=O)N2CCN(CC)CC2)cc1-c1nc2c(CC)n(Cc3ccccn3)nc2c(=O)[nH]1
inactive: [1] | [2] | [10] | [3] | [5] | [7] | [9]

FC(F)(F)COC(OCC(F)(F)F)OCC(F)(F)F
inactive: [1] | [2] | [3] | [4] | [5] | [6] | [7] | [9]

CCOc1ccc2[nH]cc(C(=O)NCc3ccccc3)c(=O)c2n1
inactive: [1] | [2] | [10] | [3] | [5] | [6] | [7] | [9]

OCc1ccccc1
inactive: [1] | [2] | [10] | [3] | [5] | [7] | [8] | [9]

O=c1[nH]cnc2c1ncn2[C@H]1CC[C@@H](CO)O1
inactive: [1] | [2] | [3] | [4] | [5] | [6] | [7] | [9]

OC(CCl)CCl
inactive: [1] | [2] | [3] | [4] | [5] | [6] | [7] | [9]

FC(F)C(F)(F)COCC1CO1 (stereo unspecified)
inactive: [1] | [2] | [10] | [3] | [5] | [7] | [9]

FC(F)(F)C(F)(F)C(F)(F)C(F)(F)C(F)(F)C(F)(F)I
inactive: [1] | [2] | [10] | [3] | [5] | [7] | [9]

c1ccc(C(O[C@@H]2CCCN(CCc3ccc4c(c3)OCO4)C2)c2ccccc2)cc1
active: [6] 30.6 µM | [7] 30.4 µM | [8] 30.3 µM | [9] 26.5 µM
inactive: [1] | [2] | [3] | [4] | [5]

O=S(=O)(O)c1ccc(N=Nc2c(O)ccc3cc(S(=O)(=O)O)ccc23)cc1
inactive: [1] | [2] | [10] | [3] | [5] | [7] | [8] | [9]

O=S1(=O)CCCO1
inactive: [1] | [2] | [3] | [4] | [5] | [6] | [7] | [8] | [9]

CNC(C)=O
inactive: [1] | [2] | [10] | [3] | [5] | [7] | [9]
